Our source for the Potency values is PubChem BioAssay (NCATS).

Each structure is given as a SMILES string. Results filed as inconclusive are left out. The source made the active and inactive calls. Calls follow the shape of the dose curve; as a rule, active = well fitted cell-killing curve with a large enough effect; inconclusive = small, poorly fitted or top-dose-only effect, or effect the other way; inactive = no such curve, though single readings can be large or run the other way.
Potency is read from the fitted curve at half-maximal effect.

This test in a line: Quantitative High-Throughput drug screen in 47 multiple myeloma cell lines against the NCATS MIPE library collection: FR4_PLB cell viability assay (AID 1918924; also: nearly all actives have a fitted effect of over 35% in size). The note with it: FR4_PLB myeloma cells viability, CellTiter-Glo ATP, 48 h; series mostly up to 45.8 µM. An excerpt: PI: Beverly A. Mock Ph.D.
Laboratory of Cancer Biology and Genetics,
Center for Cancer Research, National Cancer Institute,
National Institute of Health, Bethesda, Maryland
Drug resistance and disease progression are common in multiple myeloma (MM) patients, underscoring the need for new therapeutic combinations. […] We hypothesized that effective combinations would reduce MYC expression and enhance p16 activity. […] These preclinical data identify potentially useful drug combinations for evaluation in drug-resistant MM and reveal potential mechanisms of combined drug sensitivity.
Described herein is the primary MIPE qHTS used to cherrypick compounds. Validated compounds were then further tested for potential synergistic activiy.
[1] Peat TJ, Gaikwad SM, Dubois W, Gyabaah-Kessie N, Zhang S, Gorjifard S, Phyo Z, Andres M, Hughitt VK, Simpson RM, Miller MA, Girvin AT, Taylor A, Williams D, D'Antonio N, Zhang Y, Rajagopalan A, Flietner E, Wilson K, Zhang X, Shinn P, Klumpp-Thomas C, McKnight C, Itkin Z, Chen L, Kazandijian D, Zhang J, Michalowski AM, Simmons JK, Keats J, Thomas CJ, Mock BA. Drug combinations identified by high-throughput screening promote cell cycle transition and upregulate Smad pathways in myeloma. Cancer Lett. 2023 Aug 1;568:216284. doi: 10.1016/j.canlet.2023.216284. Epub 2023 Jun 24. PMID: 37356470; PMCID: PMC10408729.
SEQUENCE No. (e.g., 1, 2, 3, etc.); […] (e.g., Cells, Incubation, Reagent, etc.); VALUE and DESCRIPTION.
1; Cells; 5 uL; white, solid bottom 1536-well Greiner assay plate.
2; Compounds; 23 nL; Kalypsis pin tool (Wako USA) equipped with a 1536-well pin head to transfer to the assay plates.
3; Incubation; 48 hours; 37C incubation.
4; Reagent;5uL; CellTiter Glo (Promega).
5; Detector; 425V; Luminescence; Viewlux PerkinElmer.
NOTES (numbers refer to Sequence numbers above)
1. The cell-based screening methods employed in this study were like those previously published. Briefly, the corresponding myeloma cell lines were screened in 1,536-well plates with 500 cells, 5-uL per well for inhibition of cell viability (assessed by measuring ATP levels with CellTiterGlo).
2. NCATS MIPE 4.0 library of approved and investigational drugs were added using the Kalypsis pin tool. Wells treated with DMSO only for 100% viability and media only wells for 0% viability were used as controls.
3. The assay plates were covered and incubated for 48 hours in a 37C, 5% CO2 incubator with controlled humidity.
4. After 48 hours, CellTilter-GloTM luminescent substrate mix (Promega) reagent was added to the assay plate and plates we incubated for 5 min at room temperature.
5. Signal was measured as median relative luminescence units on a ViewLux (PerkinElmer) multiplate reader.
[1] Heske CM, Davis MI, Baumgart JT, Wilson K, Gormally MV, Chen L, Zhang X, Ceribelli M, Duveau DY, Guha R, Ferrer M, Arnaldez FI, Ji J, Tran HL, Zhang Y, Mendoza A, Helman LJ, Thomas CJ. Matrix Screen Identifies Synergistic Combination of PARP Inhibitors and Nicotinamide Phosphoribosyltransferase (NAMPT) Inhibitors in Ewing Sarcoma. Clin Cancer Res. 2017 Dec 1;23(23):7301-7311. doi: 10.1158/1078-0432.CCR-17-1121. Epub 2017 Sep 12. PMID: 28899971; PMCID: PMC6636827.
Take `CCN(CC)CCNC(=O)c1c(C)[nH]c(C=C2C(=O)Nc3ccc(F)cc32)c1C`: the Potency was 10.8 µM (active). In the case of `C[C@H](NCc1ccc(OCc2cccc(F)c2)cc1)C(N)=O`, the Potency is 16.6 µM (active). With `O=C1NC(=O)C(=Cc2ccc3nccc(-c4ccncc4)c3c2)S1` the figure was 0.332 µM (active).

Take `Cn1cc(C[C@@H](N)C(=O)O)c2ccccc21`: the Potency result is “inactive”.

With `C[C@H]1COc2c(N3CCN(C)CC3)c(F)cc3c(=O)c(C(=O)O)cn1c23`, the Potency result was “inactive”. Then `Cc1ccc([N+](=O)[O-])cc1S(=O)(=O)N(C)N=Cc1cnc2ccc(Br)cn12`, with 0.0166 µM (active); and `CCCCCN=C(N)NN=Cc1c[nH]c2ccc(OC)cc12`, with 2.35 µM (active).

For the compound `Cc1ccc2nc(NCCN)c3ncc(C)n3c2c1`, the Potency was 3.32 µM (active). In the case of `COC1=C(OC)C(=O)C(CC=C(C)CCC=C(C)CCC=C(C)CCC=C(C)CCC=C(C)CCC=C(C)CCC=C(C)CCC=C(C)CCC=C(C)CCC=C(C)C)=C(C)C1=O`, the Potency result was “inactive”. With `C#C[C@]1(O)CC[C@@H]2[C@@H]3CCc4cc(O)ccc4[C@H]3CC[C@@]21C` the figure was 16.6 µM (active); with `CC(C)(O)Cn1c(NC(=O)c2ccc(-c3cn[nH]c3)s2)nc2cc(CN3CCOCC3)ccc21`, 0.743 µM (active); with `Cc1coc2c1C(=O)C(=O)c1c-2ccc2c(C)cccc12`, 20.9 µM (active). As for `CCOC(=O)[C@@H](N)Cc1ccc(-c2cc(O[C@H](c3ccc(Cl)cc3-n3ccc(C)n3)C(F)(F)F)nc(N)n2)cc1`, the Potency was 23.5 µM (active).

For `CN(C)c1ccc2cc(C(=O)N[C@@H](CCCN=C(N)CCl)C(=O)NCc3ccccc3)ccc2c1`, the Potency was 11.8 µM (active). On to `C[C@]12C=CC(=O)N[C@@H]1CC[C@H]1[C@H]3CC[C@@H](C(=O)Nc4cc(C(F)(F)F)ccc4C(F)(F)F)[C@@]3(C)CC[C@@H]12`, for which the Potency is 18.7 µM (active). `c1cncc(CN2CCC(n3ncc4c(N5CCOCC5)nc(-c5ccc6[nH]ccc6c5)nc43)CC2)c1`: the Potency is 4.69 µM (active). Then `OCCN1C[C@H](O)[C@@H](O)[C@H](O)[C@@H]1CO`, with “inactive”. On to `CN[C@H]1[C@@H](O)[C@@H]2O[C@@H]3O[C@H](C)CC(=O)[C@]3(O)O[C@@H]2[C@@H](NC)[C@H]1O`, for which the Potency is 1.66 µM (active). Then `O=C1c2c(O)cccc2[C@@H]([C@@H]2O[C@H](CO)[C@@H](O)[C@H](O)[C@H]2O)c2cc(CO)cc(O)c21`, with “inactive”; and `CCc1c(O)cc(O)c(C(=O)c2ccc(OCCN3CCOCC3)c(OC)c2)c1CC(=O)N(CCOC)CCOC`, with 1.18 µM (active). Then `C[C@H](NC(=O)[C@@H](O)c1cc(F)cc(F)c1)C(=O)N[C@@H]1C(=O)N(C)c2ccccc2-c2ccccc21`, with “inactive”; and `C[C@H](NCc1ccc2c(c1)nc(NC(=O)c1ccc(-c3cn[nH]c3)s1)n2CCc1ccccc1)C(C)(C)C`, with 1.05 µM (active). Then `CC(=O)N[C@H]1[C@@H]([C@H](O)[C@H](O)CO)OC(C(=O)O)=C[C@@H]1N=C(N)N`, with “inactive”; and `COc1cc2ncnc(Nc3cccc(Br)c3)c2cc1OC`, with 1.32 µM (active); and `Cc1cnn(C)c1C(=O)Nc1cc(Nc2ccc3c(C=Cc4ccccn4)n[nH]c3c2)ccc1F`, with 20.9 µM (active). `CC(=O)N[C@@H]1[C@H](O[C@@H]2c3ccc(c(Cl)c3)Oc3cc4cc(c3O[C@H]3O[C@H](CO)[C@@H](O)[C@H](O)[C@H]3NC(=O)CCCCCCCC(C)C)Oc3ccc(cc3Cl)C[C@H]3NC(=O)[C@H](N)c5ccc(O)c(c5)Oc5cc(O)cc(c5)[C@H](NC3=O)C(=O)N[C@H]4C(=O)N[C@H]3C(=O)N[C@@H]2C(=O)N[C@@H](C(=O)O)c2cc(O)cc(O[C@H]4O[C@H](CO)[C@@H](O)[C@H](O)[C@H]4O)c2-c2cc3ccc2O)O[C@H](CO)[C@@H](O)[C@@H]1O`: the Potency entry is “inactive”. Turning to `O=C(CCCCCCC(=O)Nc1cccnc1)NO`, the Potency is 2.35 µM (active). In the case of `Nc1nc(=O)n([C@H]2C[C@H](O)[C@@H](CO)O2)cc1F`, the Potency entry is “inactive”. As for `CCOC(=O)[C@H](CCc1ccccc1)N[C@@H](C)C(=O)N1[C@@H](C(=O)O)C[C@H]2CCC[C@@H]21`, the Potency is 18.7 µM (active).

On to `N#CNC(=NCCCCCCOc1ccc(Cl)cc1)Nc1ccncc1`, for which the Potency is 20.9 µM (active). For `C[C@H](NC(=O)C(C#N)=Cc1cccc(Br)n1)c1ccccc1`, the Potency was 3.72 µM (active).

As for `C=CCNc1c(O)cc2c(O)c1C[C@@H](C)C[C@H](OC)[C@@H](O)[C@@H](C)C=C(C)[C@H](OC(N)=O)[C@@H](OC)C=CC=C(C)C(=O)N2`, the Potency was 0.372 µM (active).

Turning to `CC(C)C[C@H](NC(=O)CNC(=O)c1cc(Cl)ccc1Cl)B1OC(=O)CC(CC(=O)O)(C(=O)O)O1` (stereo not given in full), the Potency is 0.0418 µM (active).

On to `COc1cc([C@@H]2c3cc4c(cc3[C@H](O)[C@H]3COC(=O)[C@@H]23)OCO4)cc(OC)c1OC`, for which the Potency is 0.0296 µM (active). Then `COc1cc(N2CCC(C(N)=O)CC2)ccc1Nc1nc(N)c(Cl)c(Nc2ccccc2S(=O)(=O)C(C)C)n1`, with 14.8 µM (active). `CN(C)CC(=O)N1CCC(c2ccc(NC(=O)c3ncc(C#N)[nH]3)c(C3=CCCCC3)c2)CC1`: the Potency result was “inactive”. In the case of `Nc1ncn([C@@H]2O[C@H](CO)[C@@H](O)[C@@H]2O)c(=O)n1`, the Potency is 4.69 µM (active). On to `COC(=O)[C@@H]1CC2=CC(=O)CC[C@]2(C)[C@@]23O[C@@H]2C[C@@]2(C)[C@H](CC[C@@]24CCC(=O)O4)[C@@H]13`, for which the Potency result is “inactive”. Take `CN(C)c1ccc(C(=O)NCCCCCCC(=O)NO)cc1`: the Potency is 0.132 µM (active). Take `O=C(C=Cc1ccc(CN(CCO)CCc2c[nH]c3ccccc23)cc1)NO`: the Potency was 0.0743 µM (active).
